Experiment [1] has as its system PRMT1 (protein arginine N-methyltransferase 1). The experiment can be described thus: PRMT1 binders on small-molecule microarrays, primary screen, biochemical, small-molecule microarray, 635 nm fluorescence (AID 1088).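 Also: binding of Prmt1 protein to compounds spotted on small-molecule microarray slides.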 To be noted: small-molecule microarray binding, higher = more signal.
The nature of experiment [2]: yeast growth modulation, basal conditions, primary screen, YJM789 clinical isolate, OD600, 24 h (AID 1089).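 Also: growth of clinical yeast isolate S. cerevisiae YJM 789 seeded 1000 cells per well; test concentration not given here.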 To be noted: S. cerevisiae YJM789 growth, higher = more signal, called active from +8 up or from −8 down.
A short description of experiment [3]: fission yeast growth modulation, primary screen, strain 972, OD600, 24 h, no modulator (AID 1090).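 Also: basal condition with compound alone and no growth modifier present; test concentration not given here.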 To be noted: S. pombe 972 growth, higher = more signal, called active from +8 up or from −8 down.
The nature of experiment [4]: S. cerevisiae growth modulation with rapamycin, primary screen, strain BY4716, OD600, 96 h (AID 1091). Also: test concentration not given here. To be noted: higher = more signal, called active from +8 up or from −8 down.
The target of experiment [5] is Torsin-1A-interacting protein 2 (Homo sapiens) (UniProt Q8NFQ8). The experiment can be described thus: LULL1 binders on small-molecule microarray, primary screen, cell lysate, human LULL1 lysate, 635/667 nm fluorescence (AID 1092).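 Also: probe is lysate of COS7 cells overexpressing human LULL1; score merges per-feature 667 nm fluorescence with signal-to-noise.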 As to conditions: hLULL1 lysate binding, 635 nm fluorescence, higher = more signal.
Experiment [6] in a line: E. coli growth modulation, two-sided OD650, primary screen, E. coli filamentation project, strain DRC41, 24 h (AID 1093).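 Also: MC1000 strain lacking acrAB efflux and sulA so SOS filamentation is blocked; test concentration not given here.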 As to conditions: OD650, 24 h, higher = more signal, called active from +8 up or from −8 down.
The nature of experiment [7]: small-molecule microarray binders of probe aLefty2, primary screen, biochemical, biotinylated probe, 635/667 nm fluorescence (AID 1094).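 Also: score merges spot fluorescence near 667 nm with spot signal-to-noise ratio.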 To be noted: higher = more signal.
Experiment [8] relates to Noggin (protein binding on small-molecule microarray). Put plainly: Noggin binders on small-molecule microarray, primary screen, biochemical, 635/667 nm fluorescence (AID 1095).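 Also: score merges 667 nm feature fluorescence with signal to noise over triplicate slides.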 To be noted: 635 nm fluorescence, higher = more signal.
For experiment [9], the target named is Neurogenic locus notch homolog protein 3 (Homo sapiens) (UniProt Q9UM47). Put plainly: NOTCH3 binders on small-molecule microarray, primary screen, biochemical, 635/667 nm fluorescence (AID 1096). To be noted: NOTCH3 binding, 635 nm fluorescence, higher = more signal.
Experiment [10] is described as follows: small-molecule microarray binders of probe aEGFR, primary screen, biochemical, biotinylated probe, 635/667 nm fluorescence (AID 1097).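 Also: probe is a biotinylated anti-EGFR antibody binding compounds printed on slides; score combines fluorescence near 667 nm and signal to noise of each spot.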 As to conditions: higher = more signal.
The test system of experiment [11] is Plasmodium falciparum Sir2 (PF13_0152, Sir2A). The experiment can be described thus: pfSir2 binders on small-molecule microarrays, primary screen, biochemical, small-molecule microarray, 635 nm fluorescence (AID 1098).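 Also: score merges spot fluorescence intensity with its signal-to-noise ratio.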 To be noted: small-molecule microarray binding, fluorescence 635 nm; higher = more signal.
Experiment [12] is described as follows: small-molecule microarray binders of probe aDKK1, primary screen, biochemical, biotinylated probe, 635/667 nm fluorescence (AID 1099).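 Also: score merges 667nm spot fluorescence with signal to noise across triplicate slides; reference of the scale not given here.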 As to conditions: higher = more signal.
Experiment [13] in a line: small-molecule microarray binders of probe aCHRDL2, primary screen, biochemical, biotinylated probe, 635/667 nm fluorescence (AID 1100). As to conditions: higher = more signal.
Experiment [14] can be described thus: splicing luciferase reporter signal modulators, primary screen, spliceosome inhibition project, cell-based, HEK293, splice +/- reporter (AID 1101).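 Also: HEK293 cells carrying a splicing-competent luciferase reporter gene; test concentration not given here.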 To be noted: luminescence, 24 h, higher = more signal, called active from +8 up or from −8 down. (Reporter assays use an easily measured gene product as a stand-in for the process of interest.)
Experiment [15] has as its target Fibroblast growth factor 10 (Homo sapiens) (UniProt O15520). The experiment can be described thus: FGF10 binders on small-molecule microarrays, primary screen, biochemical, small-molecule microarray, 635 nm fluorescence (AID 1102). As to conditions: FGF10 binding, fluorescence 635 nm, higher = more signal.
The subject of experiment [16] is glycogen synthase kinase-3 (GSK3A per assay name; protocol says GSK3B). Put plainly: GSK3 binders on small-molecule microarrays, primary screen, biochemical, small-molecule microarray, 635 nm fluorescence, GSK3A (AID 1103). Also: the record names both GSK3A and GSK3B. To be noted: small-molecule microarray binding, fluorescence 635 nm; higher = more signal.
In experiment [17] the target is Epidermal growth factor receptor (Homo sapiens) (UniProt P00533). The experiment can be described thus: EGFR binders on small-molecule microarrays, primary screen, biochemical, small-molecule microarray, 635 nm fluorescence (AID 1104).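 Also: score merges 667 nm emission intensity with spot signal to noise over triplicate slides.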 To be noted: EGFR binding, higher = more signal.
The target of experiment [18] is Follistatin-related protein 3 (Homo sapiens) (UniProt O95633). Put plainly: FSTL3 binders on small-molecule microarrays, primary screen, biochemical, small-molecule microarray, 635 nm fluorescence (AID 1105).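 Also: score merges emission near 667 nm and signal to noise per printed spot across three slides.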 As to conditions: FSTL3 binding, higher = more signal.
Experiment [19] has as its target Dickkopf-related protein 1 (Homo sapiens) (UniProt O94907). Put plainly: DKK1 binders on small-molecule microarrays, primary screen, biochemical, small-molecule microarray, 635 nm fluorescence scan (AID 1106).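 Also: score merges emission near 667 nm with signal to noise over three replicate slides.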 To be noted: DKK1 binding, higher = more signal.
In experiment [20] the test system is Inhibin beta A chain (activin A). Put plainly: INHBA (activin A) binders on microarrays, primary screen, biochemical, small-molecule microarray, 635 nm fluorescence scan (AID 1107).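 Also: mouse activin A protein probed at 4.33 µg/mL on printed slides; score merges bound-protein fluorescence near 667 nm with spot signal-to-noise.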 As to conditions: small-molecule microarray binding, higher = more signal.

Calls of active or inactive are those of the source.

Epidermal growth factor receptor (Homo sapiens), sequence (P00533 whole entry, looked up): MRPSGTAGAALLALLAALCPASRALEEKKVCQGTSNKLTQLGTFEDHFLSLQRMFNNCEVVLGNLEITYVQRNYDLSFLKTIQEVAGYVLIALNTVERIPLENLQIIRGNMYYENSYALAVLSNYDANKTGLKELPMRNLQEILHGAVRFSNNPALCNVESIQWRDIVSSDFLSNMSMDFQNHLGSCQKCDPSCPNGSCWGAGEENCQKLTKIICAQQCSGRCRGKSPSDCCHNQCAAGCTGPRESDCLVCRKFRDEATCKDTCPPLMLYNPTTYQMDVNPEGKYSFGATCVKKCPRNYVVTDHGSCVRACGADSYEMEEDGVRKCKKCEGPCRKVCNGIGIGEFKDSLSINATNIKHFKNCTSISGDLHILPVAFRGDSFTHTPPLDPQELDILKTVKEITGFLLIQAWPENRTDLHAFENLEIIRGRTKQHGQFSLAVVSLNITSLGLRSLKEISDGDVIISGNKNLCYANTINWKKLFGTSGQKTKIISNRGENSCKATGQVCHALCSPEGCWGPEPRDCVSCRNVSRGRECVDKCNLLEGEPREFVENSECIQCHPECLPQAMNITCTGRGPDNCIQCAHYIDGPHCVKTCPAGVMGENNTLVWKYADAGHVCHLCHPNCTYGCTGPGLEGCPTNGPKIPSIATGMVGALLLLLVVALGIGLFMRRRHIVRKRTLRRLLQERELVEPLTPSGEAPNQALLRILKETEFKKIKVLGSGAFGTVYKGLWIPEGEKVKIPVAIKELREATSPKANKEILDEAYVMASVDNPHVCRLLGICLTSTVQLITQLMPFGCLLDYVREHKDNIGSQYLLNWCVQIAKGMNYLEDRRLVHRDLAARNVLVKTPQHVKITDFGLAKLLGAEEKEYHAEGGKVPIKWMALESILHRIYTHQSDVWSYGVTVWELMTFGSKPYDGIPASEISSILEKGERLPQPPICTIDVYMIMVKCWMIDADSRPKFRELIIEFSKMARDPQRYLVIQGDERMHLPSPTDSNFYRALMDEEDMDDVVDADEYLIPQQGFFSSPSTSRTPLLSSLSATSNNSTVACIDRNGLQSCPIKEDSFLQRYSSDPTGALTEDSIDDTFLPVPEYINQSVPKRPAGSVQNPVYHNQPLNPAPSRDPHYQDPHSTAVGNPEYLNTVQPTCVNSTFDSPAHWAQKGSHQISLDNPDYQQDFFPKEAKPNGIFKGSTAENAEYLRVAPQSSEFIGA
Neurogenic locus notch homolog protein 3 (Homo sapiens), sequence (Q9UM47 whole entry, looked up): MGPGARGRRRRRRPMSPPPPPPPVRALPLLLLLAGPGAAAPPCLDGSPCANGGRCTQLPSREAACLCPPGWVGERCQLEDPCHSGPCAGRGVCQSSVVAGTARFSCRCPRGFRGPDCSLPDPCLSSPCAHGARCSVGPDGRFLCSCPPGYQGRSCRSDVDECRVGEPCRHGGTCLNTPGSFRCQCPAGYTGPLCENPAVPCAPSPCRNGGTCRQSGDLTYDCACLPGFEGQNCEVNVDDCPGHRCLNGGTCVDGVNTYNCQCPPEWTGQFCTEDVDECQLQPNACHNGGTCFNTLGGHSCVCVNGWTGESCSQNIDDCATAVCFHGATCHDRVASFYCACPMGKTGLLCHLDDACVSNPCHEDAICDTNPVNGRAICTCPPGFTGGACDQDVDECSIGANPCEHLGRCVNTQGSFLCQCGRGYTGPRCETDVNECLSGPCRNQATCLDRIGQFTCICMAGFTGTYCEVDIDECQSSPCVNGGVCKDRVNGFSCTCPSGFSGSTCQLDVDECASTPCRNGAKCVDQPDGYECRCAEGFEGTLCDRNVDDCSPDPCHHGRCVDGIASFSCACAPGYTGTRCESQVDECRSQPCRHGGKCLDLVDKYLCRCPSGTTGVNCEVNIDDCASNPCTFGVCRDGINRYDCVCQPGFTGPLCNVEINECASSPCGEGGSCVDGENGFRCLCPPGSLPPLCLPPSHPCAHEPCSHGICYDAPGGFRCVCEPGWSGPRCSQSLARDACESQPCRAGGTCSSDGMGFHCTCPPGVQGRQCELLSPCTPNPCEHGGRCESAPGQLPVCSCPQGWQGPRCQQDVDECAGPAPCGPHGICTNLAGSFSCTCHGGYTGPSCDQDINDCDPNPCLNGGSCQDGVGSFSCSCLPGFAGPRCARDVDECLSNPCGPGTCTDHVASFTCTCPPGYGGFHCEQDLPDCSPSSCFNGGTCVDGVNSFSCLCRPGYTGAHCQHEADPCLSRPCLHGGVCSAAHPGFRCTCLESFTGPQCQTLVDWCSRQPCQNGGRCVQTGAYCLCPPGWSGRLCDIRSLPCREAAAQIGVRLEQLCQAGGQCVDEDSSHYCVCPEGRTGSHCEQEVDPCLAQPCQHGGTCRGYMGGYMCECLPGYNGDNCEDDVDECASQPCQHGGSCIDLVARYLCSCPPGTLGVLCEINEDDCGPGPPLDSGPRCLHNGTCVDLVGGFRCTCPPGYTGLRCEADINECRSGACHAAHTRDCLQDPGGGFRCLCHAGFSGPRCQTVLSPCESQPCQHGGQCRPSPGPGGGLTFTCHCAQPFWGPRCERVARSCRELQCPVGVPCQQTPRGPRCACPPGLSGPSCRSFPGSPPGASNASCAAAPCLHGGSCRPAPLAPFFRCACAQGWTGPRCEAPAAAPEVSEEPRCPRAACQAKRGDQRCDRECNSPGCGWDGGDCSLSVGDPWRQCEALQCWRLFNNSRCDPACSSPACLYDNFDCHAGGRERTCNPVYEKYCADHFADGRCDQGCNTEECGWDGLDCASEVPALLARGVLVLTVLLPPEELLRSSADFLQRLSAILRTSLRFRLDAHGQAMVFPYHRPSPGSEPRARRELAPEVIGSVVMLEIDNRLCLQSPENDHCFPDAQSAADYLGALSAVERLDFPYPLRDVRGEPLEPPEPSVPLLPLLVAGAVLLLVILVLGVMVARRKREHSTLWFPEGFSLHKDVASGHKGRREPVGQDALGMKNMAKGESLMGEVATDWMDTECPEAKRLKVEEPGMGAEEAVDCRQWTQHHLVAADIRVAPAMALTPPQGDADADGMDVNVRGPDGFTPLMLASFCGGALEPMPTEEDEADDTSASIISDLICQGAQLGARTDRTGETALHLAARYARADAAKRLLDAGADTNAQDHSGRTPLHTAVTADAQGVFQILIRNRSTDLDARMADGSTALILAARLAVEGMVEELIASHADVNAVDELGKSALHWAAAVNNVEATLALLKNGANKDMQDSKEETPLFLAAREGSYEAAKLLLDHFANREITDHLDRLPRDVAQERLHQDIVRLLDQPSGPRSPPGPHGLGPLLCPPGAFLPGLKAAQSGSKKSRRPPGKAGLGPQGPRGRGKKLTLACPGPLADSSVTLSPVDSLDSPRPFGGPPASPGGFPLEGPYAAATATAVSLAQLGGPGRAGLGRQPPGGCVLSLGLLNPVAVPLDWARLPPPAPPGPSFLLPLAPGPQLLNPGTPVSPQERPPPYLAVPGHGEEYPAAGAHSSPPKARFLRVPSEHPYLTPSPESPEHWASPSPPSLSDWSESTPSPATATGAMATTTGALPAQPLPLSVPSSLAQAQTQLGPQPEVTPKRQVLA
Torsin-1A-interacting protein 2 (Homo sapiens), sequence (Q8NFQ8 whole entry, looked up): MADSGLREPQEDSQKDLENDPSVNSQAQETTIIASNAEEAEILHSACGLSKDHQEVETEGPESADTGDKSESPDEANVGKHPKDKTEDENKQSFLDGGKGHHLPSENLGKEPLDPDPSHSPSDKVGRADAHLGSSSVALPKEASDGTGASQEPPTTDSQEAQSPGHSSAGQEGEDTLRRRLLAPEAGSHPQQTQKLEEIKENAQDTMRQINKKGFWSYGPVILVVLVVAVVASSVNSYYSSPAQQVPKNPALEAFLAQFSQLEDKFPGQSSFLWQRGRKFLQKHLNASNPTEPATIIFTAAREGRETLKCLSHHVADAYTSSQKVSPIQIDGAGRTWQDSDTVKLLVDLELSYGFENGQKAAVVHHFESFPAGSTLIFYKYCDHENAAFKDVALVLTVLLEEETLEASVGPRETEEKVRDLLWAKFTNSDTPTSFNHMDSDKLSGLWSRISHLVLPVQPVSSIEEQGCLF
Fibroblast growth factor 10 (Homo sapiens), sequence (O15520 whole entry, looked up): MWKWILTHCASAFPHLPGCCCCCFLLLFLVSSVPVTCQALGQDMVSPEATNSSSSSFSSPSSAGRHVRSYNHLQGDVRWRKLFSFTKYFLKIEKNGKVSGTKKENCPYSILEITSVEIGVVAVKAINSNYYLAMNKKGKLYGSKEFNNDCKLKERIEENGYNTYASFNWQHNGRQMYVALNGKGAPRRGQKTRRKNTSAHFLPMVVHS
Follistatin-related protein 3 (Homo sapiens), sequence (O95633 whole entry, looked up): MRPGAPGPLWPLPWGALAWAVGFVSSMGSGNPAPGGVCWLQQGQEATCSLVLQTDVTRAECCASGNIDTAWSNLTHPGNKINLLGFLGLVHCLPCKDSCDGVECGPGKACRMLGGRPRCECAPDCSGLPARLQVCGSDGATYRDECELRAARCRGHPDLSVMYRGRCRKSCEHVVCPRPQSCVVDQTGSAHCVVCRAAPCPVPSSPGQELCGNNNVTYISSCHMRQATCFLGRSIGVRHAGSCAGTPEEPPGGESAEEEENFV
Dickkopf-related protein 1 (Homo sapiens), sequence (O94907 whole entry, looked up): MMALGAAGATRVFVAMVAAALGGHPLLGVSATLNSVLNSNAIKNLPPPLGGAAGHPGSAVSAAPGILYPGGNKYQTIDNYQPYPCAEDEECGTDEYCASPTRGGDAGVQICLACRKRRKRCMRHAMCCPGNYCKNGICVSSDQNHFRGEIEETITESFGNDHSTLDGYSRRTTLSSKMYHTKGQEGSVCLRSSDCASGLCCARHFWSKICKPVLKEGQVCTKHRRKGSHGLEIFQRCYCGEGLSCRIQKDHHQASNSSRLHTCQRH

On to `C[C@]1(C(=O)NCCN2CCOCC2)c2ccccc2C(=O)N(Cc2ccccc2)[C@H]1c1ccc(CO)cc1`, for which the composite z-score is -0.804 in [1]; 2.99 in [5]; -0.0539 in experiment [7]; -0.54 in [8]; -0.911 in experiment [9]; -0.23 in [10]. Further, the composite z-score in [11] was 1.59; in experiment [12], -0.082; in experiment [13], 0.606; in experiment [15] it was -0.632; in experiment [16], -0.748; in [17], -0.491. Also, the composite z-score is -0.824 in experiment [18], -0.396 in experiment [19] and 0.519 in experiment [20]. For the same compound, the z-score was 0.364 (inactive) in experiment [2]; -0.304 (inactive) in experiment [3]; -0.877 (inactive) in experiment [4]; 0.0355 (inactive) in experiment [6]; -0.675 (inactive) in experiment [14].

As for `C[C@@H]1NC(=O)[C@H](Cc2ccccc2)NC(=O)[C@@]23C(=O)N[C@@H](Cc4ccccc4)C2[C@H](C)[C@@]2(C)O[C@H]2C3/C=C/C/C=C\CNC1=O` (stereo not given in full), the composite z-score in experiment [1] is -0.747; in experiment [5] it was -1.73; in [7], -0.174; in [8], 0.0939; in experiment [9] it was -0.769; in experiment [10], -0.171. Also, the composite z-score is 1.04 in experiment [11]; -0.277 in experiment [12]; -0.533 in experiment [13]; -0.356 in experiment [15]; -1.48 in experiment [16]; -0.202 in [17]. In addition, the composite z-score in experiment [18] was -0.0037; in experiment [19] it was 0.515; in experiment [20], 0.944. The z-score in [2] was 0.723 (inactive); in experiment [3], 0.0909 (inactive); in [4], 0.937 (inactive); in [6], -1.38 (inactive); in [14], -0.212 (inactive).

Consider `Cc1ccc(N2C(=O)c3ccccc3[C@](C)(C(=O)O)[C@@H]2c2ccc(CO)cc2)nc1`, for which the composite z-score is -1.11 in experiment [1]; -1.18 in experiment [5]; -0.15 in experiment [7]; -2.06 in experiment [8]; -1.17 in [9]; -0.427 in experiment [10]. For the same compound, the composite z-score in experiment [11] was -0.445; in experiment [12], -0.322; in experiment [13] it was 0.365; in experiment [15], -0.883; in experiment [16], -1.45; in experiment [17] it was -2.18. Further, the composite z-score is -1.21 in experiment [18], -0.967 in experiment [19] and -0.292 in experiment [20]. For the same compound, the z-score in [2] is 0.508 (inactive); in experiment [3], -0.633 (inactive); in [4] it was 0.653 (inactive); in [6] it was 1.62 (inactive); in [14], 0.763 (inactive).

For the compound `COCCCNC(=O)[C@@]1(c2ccc([N+](=O)[O-])cc2)CC(=O)N(C2CCCCC2)[C@@H]1c1ccc(CO)cc1`, the composite z-score in experiment [1] was 0.139; in experiment [5] it was 2.04; in experiment [7] it was -0.509; in experiment [8], -0.836; in [9], -0.193; in [10] it was -0.421. The composite z-score in [11] was -0.463; in experiment [12], -0.86; in experiment [13] it was -0.67; in [15] it was 0.316; in [16], 0.296; in experiment [17], -0.0545. The composite z-score in experiment [18] was -0.186; in experiment [19] it was -0.296; in experiment [20], -0.395. Moreover, the z-score was -0.707 (inactive) in experiment [2]; -0.591 (inactive) in experiment [3]; -0.432 (inactive) in experiment [4]; 0.77 (inactive) in [6]; -0.748 (inactive) in [14].

In the case of `CO[C@H]1COC(=O)CC=C[C@@H](C)COC(=O)[C@@H](C)NC(=O)CC=C[C@@H]1C`, the composite z-score in experiment [1] is 1.53; in [5], -0.55; in experiment [7], -0.179; in experiment [8], 1.83; in experiment [9] it was 0.473; in experiment [10], -0.0243. In addition, the composite z-score in [11] is 1.35; in experiment [12], -0.954; in [13], -1.84; in experiment [15], 0.567; in [16] it was 0.967; in [17] it was 1.39. The figures for the composite z-score in experiment [18], in experiment [19] and in experiment [20] were 1.45, 2.01 and -0.529, respectively. Besides, the z-score is -3.75 (inactive) in [2]; -2.87 (inactive) in [3]; -2.71 (inactive) in experiment [4]; -0.288 (inactive) in experiment [6]; -2.81 (inactive) in [14].
